# RECQ1 helicase = RECQ1 (human) helicase inhibition; P46063; RECQ1 DNA unwinding, red fluorescence kinetic read; Potency, µM (top dose mostly 57.3 µM), without a hit: at the highest dose activity, negative = inhibition, usual class: inhibitors; 0.54% of 240,000 active; AID 2549;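 note: plate controls were vehicle for no effect and no enzyme for full effect; nearly all actives have a fitted effect of over 30% in size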
#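 50 nM RECQ1T1 preincubated 15 min with compound in Tris pH 8.0 buffer with MgCl2, DTT, Tween-20 and 2.5 ug/ml poly(dI-dC); started with 200 nM TAMRA/BHQ-2 forked duplex and 2 mM ATP. Unwinding read as fluorescence (525/598 nm), two reads 2 h apart.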
# TDP1 block = TDP1 (human) enzyme inhibition; recombinant TDP1, AlphaScreen DNA substrate cleavage; Potency, µM (highest dose often 130 µM), without a hit: top-dose activity change, negative = inhibition, hits mostly inhibitors; 0.28% of 350,000 active; note: nearly all actives have a fitted effect of over 40% in size
#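 E. coli-derived human Tdp1, 1 nM final. Cpd preinc 15 min RT; substrate 15 nM final, 5 min RT; AS bead mix 10 ug/ml final, 10 min RT. Signal loss = tyrosine-FITC cleavage. No-enzyme wells = max signal.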
# APEX1 inh = blocks human APE1 abasic DNA cleavage. P27695. recombinant APE1, TAMRA/BHQ-2 abasic DNA cleavage fluorescence. Potency, µM (doses to about 65.8 µM), for inactives: top-dose activity change, negative = inhibition, actives largely listed as inhibitors. 0.35% of 350,000 active. AID 2517;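 note: plate controls were vehicle for no effect and reference inhibitor for full effect; nearly all actives have a fitted effect of over 55% in size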
# Target sequence (P27695 whole entry, looked up): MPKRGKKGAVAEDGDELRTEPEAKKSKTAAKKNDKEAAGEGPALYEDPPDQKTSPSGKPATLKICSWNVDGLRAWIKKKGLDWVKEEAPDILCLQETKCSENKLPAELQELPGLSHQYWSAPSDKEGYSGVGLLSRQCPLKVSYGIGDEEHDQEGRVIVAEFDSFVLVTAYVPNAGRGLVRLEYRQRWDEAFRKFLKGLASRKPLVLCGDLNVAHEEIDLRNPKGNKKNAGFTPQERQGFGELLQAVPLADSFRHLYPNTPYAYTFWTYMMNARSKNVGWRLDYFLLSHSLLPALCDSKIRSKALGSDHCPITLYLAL
#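 0.75 nM APE1 + cpd, 15 min RT; start w/ 50 nM TAMRA/BHQ-2 THF-abasic dsDNA; kinetic fluor 525/598 nm ×3 reads @60 s; Δ(read3−read1); normalized to DMSO and NSC13755 control wells.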
# FEN1 inhibitor = inhibitors of human flap endonuclease 1; Recombinant FEN1 flap cleavage, fluorescence, 15 min; Potency, µM (highest dose often 114 µM), inactives show at the highest dose activity change, negative = inhibition, most hits filed as inhibitors; 0.35% of 390,000 active; AID 588795; note: nearly all actives have a fitted effect of over 65% in size
#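 Nuclease activity of 10 nM FEN1 was measured after 15 min of room-temperature exposure to titrated compounds, by adding 50 nM flap substrate and reading plates at 0 and 15 min.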
# BLM inh = blocks DNA unwinding by human BLM helicase; P54132; recombinant BLM DNA unwinding, fluorescence dequenching; Potency, µM (series often up to 56.1 µM), without a hit: top-dose activity change, negative = inhibition, hits mostly inhibitors; 0.2% of 350,000 active; AID 2528;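 note: plate controls were vehicle for no effect and no enzyme for full effect; nearly all actives have a fitted effect of over 35% in size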
# * = called active by the depositor; ? = inconclusive; . = no result shown; [ ] = dose if it differs, or a comment. Sampled rows, rich in hits. Any-hit rate of the full collection: about 0.92%. Calls come from the whole dose curve; as a rule, active = well fitted curve in the direction sought with a large enough effect; inconclusive = small, poorly fitted or top-dose-only effect, or another doubt; inactive = no such curve, though single readings can be large; an effect the other way counts as inactive or inconclusive. Unless noted, % is set by controls: 0 for no effect and ±100 for the full control effect; potency is the fitted concentration of half-maximal effect.
SMILES,RECQ1 helicase,TDP1 block,APEX1 inh,FEN1 inhibitor,BLM inh
CSCC[C@H](N)C(=O)N[C@@H](C)C(=O)NCC(=O)N[C@@H](CCCN=C(N)N)C(=O)N[C@@H](CO)C(=O)NCC(=O)N[C@@H](CC(=O)O)C(=O)N[C@@H](CO)C(=O)N[C@@H](CC(=O)O)C(=O)N[C@@H](CCC(=O)O)C(=O)N[C@@H](CC(=O)O)C(=O)N[C@@H](CC(C)C)C(=O)N[C@@H](CC(C)C)C(=O)N[C@@H](CCCCN)C(=O)N[C@@H](C)C(=O)N[C@H](C(=O)O)C(C)C,-7.1%,10.8%,?,.,-1.0%
COc1ccc(Cn2c3nc4ccccc4nc3c3c(=O)n(Cc4ccco4)c(C)nc32)cc1,3.55µM*,31.6µM*,?,.,?
c1ccc(CCNc2ccnc3cc4ccccc4cc23)cc1,10.1%,10.5%,-6.5%,50.1µM*,155.9%
Cc1cc2nc(NC3=NCN(CCN4CCOCC4)CN3)nc(C)c2cc1C,-2.2%,0.0%,-0.4%,.,27.6%
C1=Cc2ccccc2/C1=C\c1cc[cH-]c1.[Fe+2].c1cc[cH-]c1,.,.,.,12.6µM*,.
O=C(C[n+]1csc2ccccc21)c1cccc([N+](=O)[O-])c1,.,.,.,-6.4%,.
CCCN(C)CCCOc1cc2nc(N3CCCN(C)CC3)nc(NC3CCN(C)CC3)c2cc1OC,.,.,.,28.2µM*,.
Cc1c(C(=O)O)sc2nc(/C=C/c3ccccc3OC(F)F)[nH]c(=O)c12,.,70.8µM*,?,?,-10.4%
O=C(NNC(=O)c1ccc(Br)s1)NC1CCCCC1,.,56.2µM*,-9.9%,7.6%,-8.7%
CCN(CC)c1ccc(C=C2C(=O)OC3(CCCCC3)OC2=O)cc1,31.6µM*,4.8%,-4.6%,?,-4.5%
Cc1nc2c(c(=O)n1Cc1ccccc1Cl)c1nc3ccccc3nc1n2Cc1ccco1,-4.2%,-4.2%,-6.3%,.,2.1%
CC(C)n1c(SCC(=O)Nc2nncs2)nnc1-c1ccco1,.,11.2µM*,13.4µM*,?,-20.5%
O=C1C=C(O)CC(c2ccco2)C1 (configuration not stated),?,.,3.16µM*,?,63.5%
Cn1cccc1-c1cc(C(=O)N/N=C/c2ccccc2Cl)[nH]n1,.,-14.5%,-1.1%,-10.4%,-6.4%
CCC(NC(=O)C1CCCO1)c1ccccc1 (configuration not stated),.,2.24µM*,-2.9%,0.0%,-2.7%
[O-][n+]1cccc2c(Br)cc(Br)c(O)c21,-10.3%,8.1%,-3.7%,?,-15.3%
COC(=O)[C@H](Cc1ccccc1)NC(=O)O[C@@H]1Cc2cc(OC)ccc2O[C@H]1c1cccc(OC)c1,-0.3%,0.0%,2.6%,.,0.9%
O=C(Cn1cc(S(=O)(=O)Cc2cccc(Cl)c2)c2ccccc21)Nc1ccccc1C(F)(F)F,.,0.0%,.,5.8%,-4.8%
COc1cccc(CNC(=O)c2ccc3c(=O)n4nc(Nc5ccccc5)sc4nc3c2)c1,.,8.3%,.,1.2%,-6.0%
O=C(NNC(=O)c1ccccc1Cl)c1ccc2c(=O)n3c(nc2c1)CCC3,.,-2.7%[56.1 µM],18.4%,16.3%,.
CC[N+](C)(C)c1ccc(/C=C/c2ccc3ccccc3n2)cc1,.,.,.,44.7µM*,.
COc1ccc(CNC(=O)Cc2c(C)c3cc4c(C)coc4cc3oc2=O)cc1,.,0.0%,.,-2.0%,-2.9%
Cc1ccc(N2CC(C(=O)OCC(=O)c3ccc[nH]3)CC2=O)cc1 (configuration not stated),.,-8.1%[0.505 µM],-4.8%,0.8%,.
CCN(CC)c1ccc(/C=C/c2ccc3ccccc3n2)cc1,.,.,.,44.7µM*,.
C[Si](C)(C)Cl,-12.1%,11.6%,5.9%,.,.
Cc1cc(N)c2ccccc2[n+]1CCCCCCCCCCCCCC[n+]1c(C)cc(N)c2ccccc21,31.6µM*,23.9%[56.1 µM],-9.1%,.,.
CCc1ccc(-n2cccc2/C=C2/C(=N)N3C(=NC2=O)SN=C3S(C)(=O)=O)cc1,35.5µM*,3.6%,?,?,?
COc1cccc(-c2nnc3n2N=C(c2ccc(OC)cc2OC)CS3)c1,-13.4%,16.8%,-7.4%,.,8.9%
O=C(COc1ccc2c3c(c(=O)oc2c1)CCC3)Nc1ccc(CCO)cc1,.,39.8µM*,-6.3%,12.9%,-11.1%
